Source: PubChem BioAssay AID1159580 (chemical genetic matrix, 2015)
Where “and” joins values, the source holds several entries; their conditions need not be identical. Identical values can stand only once. About 2,000 (36%) of roughly 5,500 compounds were called active. Roughly 18% stayed inconclusive and do not appear here. Cut-off read from the data, not from the text of the source: active = normalized growth mostly below about 0.91 (no sharp cut-off); inconclusive = no clear call, values can overlap the other calls; inactive = mostly above about 0.92. Some of the results follow.

Test: chemical genetic growth profiling, strain panel (AID 1159580);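 note: tested at 20 µM; growth read once vehicle control cultures reached saturation at 30 °C; 1 = growth at the plate median or of vehicle wells; lower values mean less growth of the strain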
Settings: S. cerevisiae deletion strains, growth OD

Measured: normalized growth

CC(C)c1c(O)ccc2c1CCC1C(C)(C)CCC[C@]21C (stereo partly specified)
active: locus YAL013W, strain DEP1, active compounds read low 0.063 | locus YAL021C, strain ccr4, active compounds read low 0.888 | locus YAL026C, strain drs2, active compounds read low 0.451 | locus YAL030W, strain snc1, active compounds read low 0.319 | locus YBL061C, strain skt5, active compounds read low 0.329 | locus YBR009C, strain hhf1, active compounds read low 0.182 | locus YBR021W, strain FUR4, active compounds read low 0.517 | locus YBR023C, strain chs3, active compounds read low 0.43 | locus YBR171W, strain sec66, active compounds read low 0.606 | locus YBR229C, strain ROT2, active compounds read low 0.245 | locus YBR231C, strain swc5, active compounds read low 0.258 | locus YBR279W, strain paf1, active compounds read low 0.769 | locus YCL011C, strain gbp2, active compounds read low 0.365 | locus YCL016C, strain dcc1, active compounds read low 0.353 | locus YCL029C, strain bik1, active compounds read low 0.29 | locus YCR088W, strain abp1, active compounds read low 0.848 | locus YDL035C, strain GPR1, active compounds read low 0.118 | locus YDL040C, strain nat1, active compounds read low 0.749 | locus YDL074C, strain BRE1, active compounds read low 0.111 | locus YDL101C, strain DUN1, active compounds read low 0.185 | locus YDL134C, strain PPH21, active compounds read low 0.0876 | locus YDL185W, strain tfp1, active compounds read low 0.135 | locus YDL192W, strain arf1, active compounds read low 0.139 | locus YDR069C, strain doa4, active compounds read low 0.842 | locus YDR101C, strain arx1, active compounds read low 0.43 | locus YDR137W, strain rgp1, active compounds read low 0.134 | locus YDR150W, strain NUM1, active compounds read low 0.399 | locus YDR159W, strain sac3, active compounds read low 0.304 | locus YDR162C, strain NBP2, active compounds read low 0.0592 | locus YDR195W, strain ref2 0.163 | locus YDR297W, strain sur2, active compounds read low 0.353 | locus YDR318W, strain mcm21, active compounds read low 0.182 | locus YDR335W, strain msn5, active compounds read low 0.863 | locus YDR388W, active compounds read low 0.38 | locus YDR392W, strain spt3, active compounds read low 0.141 | locus YDR502C, strain sam2, active compounds read low 0.185 | locus YEL003W, strain gim4, active compounds read low 0.543 | locus YEL061C, strain CIN8 (second series), active compounds read low 0.667 | locus YER015W, strain faa2, active compounds read low 0.548 | locus YER016W, strain bim1, active compounds read low 0.302 | locus YER110C, active compounds read low 0.713 | locus YER155C, strain BEM2, active compounds read low 0.0776 | locus YER167W, strain BCK2, active compounds read low 0.0994 | locus YGL078C, strain dbp3, active compounds read low 0.835 | locus YGL086W, strain mad1, active compounds read low 0.135 | locus YGL167C, strain pmr1, active compounds read low 0.248 | locus YGL227W, strain vid30, active compounds read low 0.691 | locus YGL240W, strain doc1, active compounds read low 0.822 | locus YGL248W, strain PDE1, active compounds read low 0.113 | locus YGL253W, strain hxk2, active compounds read low 0.67 | locus YGR135W, strain pre9, active compounds read low 0.373 | locus YGR252W, strain gcn5, active compounds read low 0.212 | locus YHR013C, strain ard1, active compounds read low 0.548 | locus YHR027C, strain rpn1, active compounds read low 0.527 | locus YHR030C, strain SLT2, active compounds read low 0.06 and 0.129 | locus YHR079C, strain IRE1 (second series), active compounds read low 0.335 | locus YHR079C, strain IRE1, active compounds read low 0.215 | locus YHR094C, strain hxt1, active compounds read low 0.272 | locus YHR129C, strain ARP1, active compounds read low 0.0824 | locus YHR142W, strain chs7, active compounds read low 0.682 | locus YHR200W, strain rpn10, active compounds read low 0.309 | locus YIL066C, strain RNR3, active compounds read low 0.111 | locus YIL073C, strain SPO22, active compounds read low 0.181 | locus YIL125W, strain kgd1, active compounds read low 0.395 | locus YIR030C, strain dcg1, active compounds read low 0.292 | locus YJL095W, strain BCK1 (second series), active compounds read low 0.103 | locus YJL095W, strain BCK1, active compounds read low 0.0705 and 0.204 | locus YJL129C, strain trk1, active compounds read low 0.259 | locus YJL134W, strain LCB3, active compounds read low 0.373 | locus YJL164C, strain tpk1, active compounds read low 0.197 | locus YJL166W, strain qcr8, active compounds read low 0.32 | locus YJL168C, strain set2, active compounds read low 0.725 | locus YJL187C, strain SWE1 (second series), active compounds read low 0.117 | locus YJL187C, strain SWE1, active compounds read low 0.403
inactive: locus YCL069W, strain vba3, active compounds read low 0.932 | locus YDL005C, strain med2, active compounds read low 0.961 | locus YDR001C, strain nth1, active compounds read low 1 | locus YDR334W, strain swr1, active compounds read low 0.974 | locus YEL037C, strain rad23, active compounds read low 0.991 | locus YER111C, strain swi4, active compounds read low 0.971 | locus YER155C, strain BEM2 (second series), active compounds read low 0.925 | locus YFR010W, strain ubp6, active compounds read low 0.929 | locus YGL173C, strain kem1, active compounds read low 0.947 | locus YJL092W, strain hpr5, active compounds read low 0.926 | locus YJL115W, strain asf1, active compounds read low 1.02 | locus YJL154C, strain vps35, active compounds read low 1.01
